MEKK3 PB1 HTS: modulators (inhibitors or enhancers) of MEK5 binding to human MEKK3 PB1 domain. 290,000 tested, 1.4% active. binding response (% of control), % at 10 µM. Q99759. bead-based flow cytometry, Alexa488-MEK5 binding to MEKK3; actives lie on both sides; 0 = blocked by unlabeled MEK5, 100 = vehicle;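 active = binding response more than 3 SD above or below the average of its plate-row segment, actives on both sides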;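 also: Alexa488 bead fluorescence after subtracting the streptavidin-only scavenger bead signal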
Target sequence (Q99759 whole entry, looked up, the tested form may be a part): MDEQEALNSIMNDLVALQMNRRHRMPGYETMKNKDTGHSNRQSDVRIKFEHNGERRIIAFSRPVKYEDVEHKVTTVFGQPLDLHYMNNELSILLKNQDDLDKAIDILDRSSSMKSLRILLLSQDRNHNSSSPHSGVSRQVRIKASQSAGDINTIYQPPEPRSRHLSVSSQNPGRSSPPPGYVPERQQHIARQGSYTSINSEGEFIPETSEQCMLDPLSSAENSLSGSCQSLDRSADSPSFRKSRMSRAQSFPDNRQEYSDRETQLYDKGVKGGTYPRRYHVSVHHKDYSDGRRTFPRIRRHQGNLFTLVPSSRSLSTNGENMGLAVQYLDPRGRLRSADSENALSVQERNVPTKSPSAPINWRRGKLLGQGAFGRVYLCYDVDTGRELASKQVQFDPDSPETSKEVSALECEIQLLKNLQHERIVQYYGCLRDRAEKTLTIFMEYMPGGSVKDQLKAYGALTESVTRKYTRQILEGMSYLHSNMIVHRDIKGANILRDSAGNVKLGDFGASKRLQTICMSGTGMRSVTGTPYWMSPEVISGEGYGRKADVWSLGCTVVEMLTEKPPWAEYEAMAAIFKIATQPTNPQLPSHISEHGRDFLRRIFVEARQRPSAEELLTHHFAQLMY
MEKK2wt PB1 HTS: raises or lowers MEK5 binding to wildtype human MEKK2 PB1 domain; Q9Y2U5; bead flow cytometry, Alexa488-MEK5 binding to MEKK2 WT; actives lie on both sides; binding response (% of control), % at 10 µM; 290,000 tested, 1.1% active; in the data active = binding response below about 67% or above about 130%
MEKK2 mut-MEK5: signal of MEK5 binding to mutant human MEKK2 PB1 domain; bead flow cytometry, Alexa488-MEK5 binding to MEKK2 mutant; 290,000 tested, 0.35% active; percent response, % at 10 µM; AID 1530; in the data active = percent response above about 24%, passing the limit was not always enough
GRK2 aptamer HTS: human GRK2 inhibition via aptamer displacement; P25098; bead flow cytometry, FAM-aptamer displacement from GRK2; inhibition of aptamer binding, % at 10 µM; 330,000 tested, 0.59% active; AID 488847;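 active = inhibition of aptamer binding above 40%, roughly 3 SD of noise, on plates passing a quality check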;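 also: median bead fluorescence of bound FAM aptamer so fluorescent compounds give negative values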
B2AR ag: human beta-2 adrenergic receptor agonism by FAP. 340,000 tested, 0.43% active. P07550. AID 504454. response, % (concentration not given with the values). Am2.2-beta2AR cells, FAP receptor internalization, flow cytometry;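 active = response above a set limit, near 3 SD of response in nonfluorescent compounds, cut at about 42% in these data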
Active calls of the source: *; . = no result given; [ ] = another dose, or the depositor's remark. Only some compounds are listed: those with a hit (about 2.9% of all), similar ones and a draw of the others.

SMILES	MEKK3 PB1 HTS	MEKK2wt PB1 HTS	MEKK2 mut-MEK5	GRK2 aptamer HTS	B2AR ag
CN(C(=O)CN1C(=O)c2ccc([N+](=O)[O-])cc2C1=O)C1CCCCC1	.	.	.	0	-16
O=C(O)c1ccc(NS(=O)(=O)/C=C/c2ccccc2)cc1	101	96	5	55*	0
CC1CCCN(CCCNC(=O)c2ccc3c(c2)N(Cc2ccccc2F)C(=O)c2ccccc2S3(=O)=O)C1 (configuration not stated)	111	136*	18	1	27
O=C(N/N=C/c1ccc(Cl)cc1)c1sccc1OCc1ccc(F)cc1	90	93	-11	0	55*
CCOC(=O)c1nc2cc3n(c(C)c-2c1C)C(C)C(C)=C3C (configuration not stated)	127*	130	21	0	2
COc1ccc(NC(=O)N2CCN(CCC#N)CC2)cc1	100	96	0	0	3
COC1=C/C(=C/c2c(N)n3nc(CC(=O)N4CCCC4)sc3nc2=O)C=CC1=O	94	91	0	7	-324
CCCCOc1cccc(C2/C(=C(\O)c3ccc4c(c3)OCCO4)C(=O)C(=O)N2CCN2CCOCC2)c1 (configuration not stated)	99	100	-3	0	4
Cc1ccc(S(=O)(=O)N2CCCC2C(=O)NCc2ccccc2F)cc1 (configuration not stated)	95	99	-1	0	7
O=C(CN1C(=O)c2cccnc2Oc2ccc(Cl)cc21)Nc1ccccc1F	101	10*	10	11	4
CC(C)(C)c1cc(CCC(=O)N2CCC2)cc(C(C)(C)C)c1O	105	118	25*	0	11
COc1cc(/C=C2/C(=N)N3C=CSC3=NC2=O)ccc1OCCCOc1cc(C)ccc1C	101	102	-1	1	63*
COc1ccc(CCNCc2ccccc2N2CCCC2)cc1	110	119	13	0	-4
COc1cc(Cl)c(CN2CCC(CO)(CCOc3ccccc3)CC2)cc1OC	99	104	8	2	-3
COc1ccc(S(=O)(=O)N2CCCOC2CNC(=O)C(=O)NCc2ccco2)cc1 (configuration not stated)	95	95	-3	9	13
COc1cccc(NC(=O)CSc2nnc(Cn3cnc([N+](=O)[O-])n3)n2C)c1	107	96	2	0	5
O=S(=O)(/C=C/c1ccccc1)NCc1ccccc1Cl	92	92	-2	0	67*
O=C(NCCc1ccccc1)C(=O)NCCC1CCCCN1S(=O)(=O)c1cccs1 (configuration not stated)	.	.	.	2	-4
CC(=O)c1c(C)[nH]c(C(=O)Nc2ccc(Cl)c(S(=O)(=O)N3CCOCC3)c2)c1C	103	99	12	2	30
COc1cccc2c1C(=O)c1c(O)c3c(c(O)c1C2=O)C[C@@](O)(C(C)=O)C[C@@H]3O[C@H]1C[C@H](N)[C@H](O)[C@H](C)O1	99	84	0	.	-108
Cc1nc2ccccc2c2oc(C(=O)N3CCN(c4ccc([N+](=O)[O-])cc4)CC3)cc12	99	97	-7	0	51*
O=C(Cc1csc(N2CCOCC2)n1)N/N=C/c1ccc(O)c(O)c1O	88	91	2	.	46*
CCc1nnc(NC(=O)c2sc3nc4c(cc3c2N)CCCCC4)s1	139*	106	2	2	-12
COc1cc(C2C(C(=O)OC(C)C)=C(C)Nc3[nH]c(=O)[nH]c(=O)c32)ccc1O (configuration not stated)	61*[inhibitor]	70*[inhibitor]	-16	0	-8
Cn1cc(C2CC(c3ccccc3)=NN2C(=O)c2ccccc2)c2ccccc21 (configuration not stated)	90	97	-2	0	4
SMILES	MEKK3 PB1 HTS	MEKK2wt PB1 HTS	MEKK2 mut-MEK5	GRK2 aptamer HTS	B2AR ag
Cc1ccc2nc(N(CCCN(C)C)C(=O)c3ccc(S(=O)(=O)N4CCc5ccccc5C4)cc3)sc2c1	113	223*	55*	40	18
CN(C)CC(O)CN1C(=O)N(CN2C(=O)N(CC(O)CN(C)C)C(=O)C2(C)C)C(C)(C)C1=O (configuration not stated)	100	83	-10	3	-2
COC(=O)c1cc2ccc(OC)c(OC)c2c(=O)s1	100	98	4	0	50*
CCc1ccc(-c2cc(C)no2)cc1S(=O)(=O)N1CCCN(Cc2ccc(F)cc2)C1	102	108	6	0	-8
COCC(=O)N1CCC(Oc2ccc(C(=O)N(C)CCCC3CCCC3)cc2)CC1	96	97	-1	0	0
CN(C)S(=O)(=O)c1ccc(-c2csc(N/N=C/c3ccc(O)cc3)n2)cc1	103	99	4	4	47*
COCCCNC(=O)/C(C#N)=C/c1cccc(NC(=O)c2ccccc2Cl)c1	125	106	0	1	10
COc1ccc2c(c1)c1ccc3c(c1n2C)C(=O)C=CC3=O	103	97	-3	.	96*

From PubChem
